Compounds with a hit are over-represented: about 10% of the library has one in this group of screens.
JMJD2A Tudor: qHTS Assay for Inhibitors of JMJD2A-Tudor Domain; Lysine-specific demethylase 4A (Homo sapiens), O75164; AlphaScreen JMJD2A-Tudor / H3K4me3 peptide binding; Potency, µM (series often up to 114 µM), without a hit: top-dose activity change, negative = inhibition, usual class: inhibitors; actives 4.4% (n = 390,000); AID 504339, 2011; further: on the % scale 0 is the no-effect control and ±100 the full control effect; nearly all actives have a fitted effect of over 50% in size
GLS inh: qHTS for Inhibitors of Glutaminase (GLS); GLS enzymatic activity, qHTS titration; Potency, µM (top dose mostly 45.5 µM), for the others: at the highest dose activity change, negative = inhibition, usual class: inhibitors; actives 0.21% (n = 410,000); further: on the % scale 0 is the no-effect control and ±100 the full control effect
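hKGA; 45 mM KH2PO4 pH 8.2 + 0.02% Tween-20; cpd via pin tool; 1 mM Gln soln; GluOx/HRP/Amplex Red; RT 30 min; fluor. t0 & final.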
BAZ2B inh: qHTS Assay for Inhibitors of BAZ2B. AlphaScreen BAZ2B-H3K14Ac peptide displacement. AID 504333, 2011. Potency, µM (top dose mostly 114 µM), for the others: top-dose activity change, negative = inhibition, most hits filed as inhibitors. Bromodomain adjacent to zinc finger domain protein 2B (Homo sapiens), Q9UIF8. actives 4.4% (n = 360,000); further: on the % scale 0 is the no-effect control and ±100 the full control effect; nearly all actives have a fitted effect of over 60% in size
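Protein-peptide AlphaScreen: BAZ2B 50 nM, b-H3K14Ac 50 nM, 1x PBS pH 7.4 + 0.01% Tween-20. Preincubation 30 min RT; cpd 30 min RT (top 110 uM); beads 20 min RT, light-protected.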
HP1b binding inh: HTS for Inhibitors of HP1-beta Chromodomain Interactions with Methylated Histone Tails; Chromobox protein homolog 1 (Homo sapiens), P83916; AlphaScreen HP1-beta / biotin-H3K9me3 peptide binding; Potency, µM (doses to about 114 µM), for inactives: at the highest dose activity change, negative = inhibition, most hits filed as inhibitors; actives 0.56% (n = 390,000); AID 540317, 2011; further: nearly all actives have a fitted effect of over 70% in size
Target sequence (P83916 whole entry, looked up): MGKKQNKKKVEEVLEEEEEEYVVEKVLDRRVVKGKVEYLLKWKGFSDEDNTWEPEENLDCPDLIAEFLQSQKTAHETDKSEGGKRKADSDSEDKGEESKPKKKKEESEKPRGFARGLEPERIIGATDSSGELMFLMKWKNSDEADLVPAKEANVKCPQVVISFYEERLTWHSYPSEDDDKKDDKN
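HP1-beta protein (50 nM final) preincubated 30 min at room temperature with biotinylated H3(1-18)K9me3 peptide (50 nM) in PBS pH 7.4, 0.01% Tween-20, then compound added for 30 min. AlphaScreen streptavidin donor/nickel chelate acceptor beads (10 ug/mL final), 30 min dark, luminescence read.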
G9a inh: qHTS Assay for Inhibitors of Histone Lysine Methyltransferase G9a; AID 504332, 2011; Potency, µM (top dose mostly 102 µM), without a hit: at the highest dose activity, negative = inhibition, most hits filed as inhibitors; Histone-lysine N-methyltransferase EHMT2 (Homo sapiens), Q96KQ7; G9a H3K9 monomethylation, AlphaScreen, 2 h; actives 8.8% (n = 350,000); further: on the % scale 0 is the no-effect control and ±100 the full control effect; nearly all actives have a fitted effect of over 75% in size
Target sequence (Q96KQ7 913-1193 limits assumed): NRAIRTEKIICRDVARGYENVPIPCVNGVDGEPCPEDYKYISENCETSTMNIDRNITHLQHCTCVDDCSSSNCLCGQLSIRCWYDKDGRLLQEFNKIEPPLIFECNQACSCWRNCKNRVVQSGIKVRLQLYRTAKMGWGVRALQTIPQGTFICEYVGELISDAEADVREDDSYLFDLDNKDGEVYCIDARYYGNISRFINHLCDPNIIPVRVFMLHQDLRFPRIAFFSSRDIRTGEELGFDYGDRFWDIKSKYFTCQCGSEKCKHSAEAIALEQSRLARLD
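AlphaScreen read-out: biotin-H3K9 peptide (500 nM) methylation by 20 nM enzyme with 20 uM SAM, 2 h at room temperature after 15 min compound preincubation; anti-monomethyl H3K9 antibody plus donor/acceptor beads, 10 min dark.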
Active calls of the source: *; [ ] = another dose, or the depositor's remark. The call rests on the fitted dose curve; in most records, active means well fitted curve in the direction sought with a large enough effect; inconclusive means small, poorly fitted or top-dose-only effect, or another doubt; inactive means no such curve, though single readings can be large; an effect the other way counts as inactive or inconclusive. Potency means the concentration at half of the fitted maximal effect.

What do the screens show for `Cc1ccc(S(=O)(=O)NCCCCCC(=O)Nc2nccs2)cc1`?
JMJD2A Tudor: inconclusive; GLS inh: 3%; BAZ2B inh: 79µM*; HP1b binding inh: 8%; G9a inh: 11µM*

Results for CC(C)(C)OC(=O)N1CCC(c2c(C(=O)NCCN3CCC(Cc4ccccc4)CC3)cnn2-c2ccc(F)cc2)CC1 ?
JMJD2A Tudor: -33%; GLS inh: -1%; BAZ2B inh: -4%[57.1 µM]; HP1b binding inh: 26%; G9a inh: inconclusive

Results for CC1CN(CCCCOc2ccc3ccccc3c2)CC(C)O1 (stereo unspecified) ?
JMJD2A Tudor: 1.4µM*; GLS inh: 6%; BAZ2B inh: inconclusive; HP1b binding inh: inconclusive; G9a inh: 2µM*

Results for N#CC1=C(N)NC(SCc2ccccc2)=C(C#N)C12CCCC2 ?
JMJD2A Tudor: inconclusive; GLS inh: 0%; BAZ2B inh: -35%; HP1b binding inh: 7%; G9a inh: 79µM*

What do the screens show for `COc1ccc(NC(=O)NC(C)(C(F)(F)F)C(F)(F)F)cc1`?
JMJD2A Tudor: 16µM*; GLS inh: inconclusive; BAZ2B inh: -3%[57.1 µM]; HP1b binding inh: -3%; G9a inh: -3%

Results for CCOC(=O)N1CCN(C(=S)NC(=O)c2ccnn2C)CC1 ?
JMJD2A Tudor: inconclusive; GLS inh: 5%; BAZ2B inh: -28%; HP1b binding inh: -11%; G9a inh: 20µM*

How did CCC(=NC(CC)CO)C1=C(O)CC(C)(C)CC1=O (stereo unspecified) do in these assays?
JMJD2A Tudor: -7%; GLS inh: 7%; BAZ2B inh: 1%; HP1b binding inh: 32%; G9a inh: inconclusive

How did COc1cccc2c1-c1c(C(=O)O)cccc1C2=O do in these assays?
JMJD2A Tudor: 13%; GLS inh: -2%; BAZ2B inh: -29%; HP1b binding inh: 33%; G9a inh: inconclusive

What do the screens show for `CCOC(=O)C1CCN(c2ccc([N+](=O)[O-])cc2S(=O)(=O)N2CCOCC2)CC1`?
JMJD2A Tudor: -13%; GLS inh: 4%; BAZ2B inh: -14%; HP1b binding inh: 7%; G9a inh: -3%[59 µM]

How did CCOc1ccc2nc(NC(=S)NCc3ccccc3)sc2c1 do in these assays?
JMJD2A Tudor: -15%; GLS inh: -2%; BAZ2B inh: 0%; HP1b binding inh: inconclusive; G9a inh: 7.1µM*

Results for Oc1ccc2ccccc2c1/C=N/c1nc2c(s1)CCCC2 ?
JMJD2A Tudor: 50µM*; GLS inh: -5%; BAZ2B inh: -35%; HP1b binding inh: inconclusive; G9a inh: 1.4µM*

How did O=C(O)Cc1cccc(=O)c(O)c1C(=O)O do in these assays?
JMJD2A Tudor: 1.1µM*; GLS inh: 2.2µM*; HP1b binding inh: 40µM*

How did COc1ccccc1CNN do in these assays?
JMJD2A Tudor: 40µM*; GLS inh: inconclusive; BAZ2B inh: inconclusive; HP1b binding inh: -2%; G9a inh: 25µM*

How did Nc1nnc(SCC(=O)N2CCN(c3ccccc3)CC2)s1 do in these assays?
JMJD2A Tudor: -5%; GLS inh: 25%; BAZ2B inh: 2%; HP1b binding inh: 42%; G9a inh: 50µM*

Results for COc1ccc(CNC(=O)c2nn(-c3ccccc3)cc2OC)cc1 ?
JMJD2A Tudor: -12%; GLS inh: 5%; BAZ2B inh: -3%; HP1b binding inh: 13%; G9a inh: 11%
